Assay results: PubChem BioAssay AID1159580 (chemical genetic matrix, 2015)
The whole screen tested about 5,500 compounds, of which about 2,000 (36%) were called active. About 18% were inconclusive and are not listed. Cut-off read from the data, not from the text of the source: active = normalized growth mostly below about 0.91 (no sharp cut-off); inconclusive = no clear call, values can overlap the other calls; inactive = mostly above about 0.92. Some of the results follow.

Assay: chemical genetic growth profiling, strain panel (AID 1159580);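 note: tested at 20 µM; growth read once vehicle control cultures reached saturation at 30 °C; 1 = growth at the plate median or of vehicle wells; lower values mean less growth of the strain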
Conditions: S. cerevisiae deletion strains, growth OD

Measured: normalized growth

CCOC(=O)c1c(C)cc(O)c(C)c1O
inactive: locus YBR021W, strain FUR4, hits give low values 0.975 | locus YBR229C, strain ROT2, hits give low values 0.976 | locus YCL029C, strain bik1, hits give low values 0.955 | locus YDL035C, strain GPR1, hits give low values 1.01 | locus YDL074C, strain BRE1, hits give low values 0.981 | locus YDL101C, strain DUN1, hits give low values 0.986 | locus YDL134C, strain PPH21, hits give low values 0.979 | locus YDL185W, strain tfp1, hits give low values 0.969 | locus YDL192W, strain arf1, hits give low values 0.931 | locus YDR150W, strain NUM1, hits give low values 0.98 | locus YDR162C, strain NBP2, hits give low values 0.966 | locus YDR502C, strain sam2, hits give low values 0.929 | locus YEL061C, strain CIN8, hits give low values 0.975 | locus YER110C, hits give low values 0.938 | locus YER155C, strain BEM2, hits give low values 0.941 | locus YER167W, strain BCK2, hits give low values 0.961 | locus YGL078C, strain dbp3, hits give low values 0.968 | locus YGL248W, strain PDE1, hits give low values 0.992 | locus YGR135W, strain pre9, hits give low values 0.931 | locus YGR252W, strain gcn5, hits give low values 1.07 | locus YHR030C, strain SLT2, hits give low values 0.978 | locus YHR079C, strain IRE1 (second series), hits give low values 0.945 | locus YHR094C, strain hxt1, hits give low values 0.932 | locus YHR129C, strain ARP1, hits give low values 0.988 | locus YHR200W, strain rpn10, hits give low values 0.933 | locus YIL066C, strain RNR3, hits give low values 0.999 | locus YIL073C, strain SPO22, hits give low values 1.02 | locus YIR030C, strain dcg1, hits give low values 0.952 | locus YJL095W, strain BCK1, hits give low values 0.936 | locus YJL134W, strain LCB3, hits give low values 0.965 | locus YJL168C, strain set2, hits give low values 0.945 | locus YJL187C, strain SWE1 (second series), hits give low values 0.996 | locus YJR043C, strain POL32, hits give low values 0.949 | locus YKL009W, strain mrt4, hits give low values 1.01 | locus YKL068W, hits give low values 0.945 | locus YKL085W, strain MDH1 (second series), hits give low values 0.943 | locus YKL085W, strain MDH1, hits give low values 0.943 | locus YLR039C, strain RIC1, hits give low values 1.04 | locus YLR058C, strain SHM2, hits give low values 0.97 | locus YLR102C, strain apc9, hits give low values 0.946 | locus YLR268W, strain sec22, hits give low values 0.918 | locus YLR330W, strain CHS5, hits give low values 0.976 | locus YML016C, strain PPZ1, hits give low values 0.956 | locus YML032C, strain rad52, hits give low values 0.917 | locus YML124C, strain tub3, hits give low values 0.935 | locus YMR078C, strain ctf18, hits give low values 0.924 | locus YMR223W, strain ubp8, hits give low values 0.952 | locus YMR263W, strain SAP30, hits give low values 0.97 | locus YMR307W, strain GAS1, hits give low values 0.923 | locus YNL067W, strain RPL9B, hits give low values 0.978 | locus YNL233W, strain BNI4, hits give low values 0.956 | locus YNL250W, strain rad50, hits give low values 0.963 | locus YNL271C, strain bni1, hits give low values 0.941 | locus YNL298W, strain CLA4, hits give low values 0.964 | locus YNL322C, strain KRE1, hits give low values 0.968 | locus YNR052C, strain pop2, hits give low values 0.993 | locus YOL006C, strain TOP1, hits give low values 0.887 | locus YOL012C, strain htz1 0.713 | locus YOR061W, strain CKA2, hits give low values 0.98 | locus YOR069W, strain VPS5, hits give low values 0.975 | locus YOR136W, strain idh2, hits give low values 0.957 | locus YOR144C, strain elg1, hits give low values 0.939 | locus YOR184W, strain ser1, hits give low values 0.89 | locus YOR316C, strain cot1, hits give low values 0.959 | locus YPL055C, strain LGE1, hits give low values 0.954 | locus YPR141C, strain kar3, hits give low values 0.924 | locus YPR163C, strain tif3, hits give low values 0.918 | locus YPR167C, strain met16, hits give low values 0.945 | strain wtn01, hits give low values 0.909
active: locus YDR101C, strain arx1, hits give low values 0.901 | locus YDR318W, strain mcm21, hits give low values 0.901 | locus YDR388W, hits give low values 0.916 | locus YGL086W, strain mad1, hits give low values 0.916 | locus YIL125W, strain kgd1, hits give low values 0.922 | locus YKR001C, strain vps1, hits give low values 0.887 | locus YLR371W, strain rom2, hits give low values 0.717 | locus YLR418C, strain cdc73, hits give low values 0.806 | locus YNL307C, strain MCK1, hits give low values 0.875 | locus YOL147C, strain pex11, hits give low values 0.914 | locus YPR119W, strain clb2, hits give low values 0.928
